# Source: PubChem BioAssay (NCI)
# About 83,000 compounds went through this panel and 20% of them were active in at least one assay; those are over-represented in the sample as a whole.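 How to read the values: 0–100, growth inhibition (40 = 60% inhibited); 0, no net growth; -100 to 0, cell death (-40 = 40% of starting cells died; -100 = all dead).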 Unmarked numbers belong to inactive results. The source made the active and inactive calls. The calls were made as follows: active = growth percent below 10; inactive = the rest.
# Tests used:
# Experiment in all cases: NCI-60 one-dose screen, 48 h (100 = growth as untreated, 0 = no growth, -100 = all killed)
# Conditions in all cases: 10 µM unless noted
# SK-MEL-2 melanoma = test system: SK-MEL-2 melanoma
# EKVX NSCLC = test system: EKVX NSCLC
# SN12C renal = test system: SN12C renal
# UO-31 renal = test system: UO-31 renal
# TK-10 renal = test system: TK-10 renal
# ACHN renal = test system: ACHN renal
# CAKI-1 renal = test system: CAKI-1 renal
# A498 renal = test system: A498 renal
# CCRF-CEM leukemia = test system: CCRF-CEM leukemia
# MOLT-4 leukemia = test system: MOLT-4 leukemia
SMILES,growth (SK-MEL-2 melanoma),growth (EKVX NSCLC),growth (SN12C renal),growth (UO-31 renal),growth (TK-10 renal),growth (ACHN renal),growth (CAKI-1 renal),growth (A498 renal),growth (CCRF-CEM leukemia),growth (MOLT-4 leukemia)
CCCCCCCOc1c(OC)cc(C2CC(=O)Nc3c2c(C)nn3-c2nc3ccccc3[nH]2)cc1OC (stereo not given),-56.8% (active),-26.5% (active),9.34% (active),-69.7% (active),11%,1.49% (active),-41% (active),-28.6% (active),24.5%,15.2%
O=C1Nc2ccccc2/C1=C/c1cn(C(=O)c2ccc(Cl)cc2)c2ccccc12,120%,59%,95.4%,74.7%,130%,103%,59.1%,116%,104%,109%
Cc1cc(/C=C\c2ccc3ccccc3[n+]2C)c(O)c2ncccc12,35.9%,18.7%,3.73% (active),16.8%,23.2%,6.11% (active),-0.345% (active),30.5%,25.6%,0.695% (active)
O=c1c2c3c(sc2n2c(-c4cn(-c5ccccc5)nc4-c4ccc(Cl)cc4)nnc2n1Cc1ccccc1)CCCC3,97.8%,87.1%,91.2%,4.67% (active),107%,99.2%,100%,100%,81.1%,85.4%
N#Cc1c2c(nn(-c3ccccc3)c1=O)C(O)=C([N+](=O)[O-])C(c1ccccc1)C2 (stereo not given),89%,83.8%,89.7%,64%,99.1%,74.3%,81.9%,90.7%,58%,67.5%
CCOC(=O)c1csc(NC(=O)COc2cccc(/C=C3\Oc4cc(OC)ccc4C3=O)c2)n1,83.5%,98.6%,109%,-38.8% (active),125%,95.5%,92.3%,108%,62.3%,65.1%
COc1cc(C2CC(=O)Nc3c2c(C)nn3-c2nc3ccccc3[nH]2)c(OC)c2c1OCO2 (stereo not given),80.7%,71.7%,82.2%,40.2%,36.4%,86.2%,40.6%,38.8%,61.7%,13.5%
Cc1ccc(Nc2ccc(Nc3ccc(C)cc3)c3c2C(=O)c2cccc(O)c2C3=O)cc1,65.5%,91.6%,98%,64.7%,137%,91%,104%,116%,93.2%,104%
CC(C)C(NC(=O)C1(NC(=O)OCc2ccccc2)CCCC1)C(=O)O (stereo not given),107%,110%,102%,81%,108%,96.8%,102%,102%,104%,96%
O=C1/C(=C\c2c[nH]c3ccccc23)c2ccccc2N1c1c(Cl)cccc1Cl,15.8%,-5.29% (active),-29.6% (active),20.7%,-29.4% (active),3.26% (active),-38.6% (active),19.2%,11.6%,-13.1% (active)
CCc1c2c(nc3ccc(OC(=O)OCc4ccc(B5OC(C)(C)C(C)(C)O5)cc4)cc13)-c1cc3c(c(=O)n1C2)COC(=O)[C@]3(O)CC,-30.5% (active),37.3%,-4.2% (active),-72.1% (active),0.26% (active),-53.6% (active),-44.1% (active),-65.1% (active),17.9%,20.3%
COc1ccc(-c2nc3ccc4[nH]ncc4c3c3c2CCCC3)cc1B(O)O,56.1%,17.7%,52%,33.7%,49.5%,20.9%,-1.55% (active),8.27% (active),46.8%,48.8%
COc1cc(/C=C2\C(=O)ON=C2C)cc(OC)c1OC,113%,97.8%,98.3%,80.3%,104%,96.9%,91.5%,65%,92.8%,102%
COc1ccc(C2c3ccc4ccccc4c3Oc3nc(C)[nH]c(=O)c32)cc1 (stereo not given),112%,103%,99.4%,-97.5% (active),116%,92.3%,73.9%,92.5%,106%,115%
Clc1ccc(-c2c3ccc(=[N+]4CCCCC4)cc-3oc3cc(N4CCCCC4)ccc23)cc1,-77.4% (active),-66.7% (active),-79.1% (active),-83.9% (active),-94.8% (active),-94.4% (active),-75.2% (active),-97.5% (active),0.54% (active),-32.1% (active)
N#Cc1c(N)nc2c(C#N)c(NC(=O)c3ccccc3)nn2c1-c1ccccc1,101%,71.9%,91.7%,61.3%,135%,89.6%,91%,59.1%,57.2%,74.9%
O=C(/C=C/c1cccc(O)c1)c1cccc(-n2cc(-c3ccc4ccccc4c3)[nH]c2=O)c1,84.4%,11.2%,5.36% (active),35.5%,-5.34% (active),-40.7% (active),-1.58% (active),91.9%,1.72% (active),-1.37% (active)
O=C1Nc2ccc(F)cc2C12Nc1cc(Cl)ccc1S2 (stereo not given),157%,89.2%,97.9%,80.4%,188%,99.8%,55.2%,89.2%,76.4%,74.5%
Cc1ccc(S(=O)(=O)Oc2cc(OS(=O)(=O)c3ccc(C)cc3)cc(OS(=O)(=O)c3ccc(C)cc3)c2)cc1,91.5%,106%,107%,71.8%,156%,114%,84.2%,96.9%,95.7%,82.2%
Cc1ccc(N2CCN(C(=S)c3cccs3)CC2)cc1,94.9%,108%,102%,94.8%,87.3%,120%,96.4%,99.1%,95.3%,93.6%
CCOC(=O)c1ccc(N2NC(=O)/C(=C/c3ccc([N+](=O)[O-])o3)C2=O)cc1,31.8%,111%,119%,100%,106%,104%,108%,109%,89.3%,105%
COc1ccc(CNC(=O)C(O)C(Cc2ccccc2)NC(=O)c2[nH]c3ccccc3c(=O)c2C)cc1OC (stereo not given),99.5%,99%,103%,98.7%,93.6%,108%,99.6%,113%,108%,99.8%
COc1ccc(-c2c(N)n[nH]c2-c2ccc(Cl)cc2O)cc1OC,78.7%,109%,52.4%,74%,102%,96.1%,90.5%,86.6%,69.1%,107%
O=C(/C=C/c1c(Cl)nc2sccn12)c1ccc(F)c(F)c1,74.7%,74%,76.5%,64%,91.6%,81.1%,81.2%,73.6%,71.7%,66.7%
CNc1ccc(NC)c2c1C(=O)c1ccccc1C2=O,97.7%,94.6%,80.3%,77.7%,84.9%,77.7%,76.4%,94.4%,84.3%,92.1%
COc1ccc(/C=N/C2=C(C#N)C(c3ccc(OC)cc3)c3ccc4ccccc4c3O2)cc1 (stereo not given),84.4%,85.1%,76.5%,53.7%,87.1%,81.4%,37.3%,26.6%,77.4%,60.2%
Cc1c(Cl)cc(-n2c(=O)c3ccccc3c3ccccc3c2=O)cc1Cl,98.3%,97%,85.2%,65.3%,111%,101%,80.9%,141%,97.9%,95.5%
